Source: PubChem BioAssay AID725 (NMMLSC, 2007)
Out of some 1,300 compounds screened, fewer than 10 were called active. The list is a sample of the results. Unmarked numbers belong to inactive results. How the calls were made is not given here.

Each compound was assayed against N-formyl peptide receptor 2 (Homo sapiens) (UniProt P25090) (assay: FPRL1 fluorescent ligand binding inhibitors, primary screen, selectivity assay for FPR ligand SAR project, cell-based, flow cytometry, HTS counterscreen (AID 725)). Conditions: FPRL1-expressing cells, stronger effect = higher value, concentration not given here.
Chain of N-formyl peptide receptor 2 (Homo sapiens) (P25090 whole entry, looked up): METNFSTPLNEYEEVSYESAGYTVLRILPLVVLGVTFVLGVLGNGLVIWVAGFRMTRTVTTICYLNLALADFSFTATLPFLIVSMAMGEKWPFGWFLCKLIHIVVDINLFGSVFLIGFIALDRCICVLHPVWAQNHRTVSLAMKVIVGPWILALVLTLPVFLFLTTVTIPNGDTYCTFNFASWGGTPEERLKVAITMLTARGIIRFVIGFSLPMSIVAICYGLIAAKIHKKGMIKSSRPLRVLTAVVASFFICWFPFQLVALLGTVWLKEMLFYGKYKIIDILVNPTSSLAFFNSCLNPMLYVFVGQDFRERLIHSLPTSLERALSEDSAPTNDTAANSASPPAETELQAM

Compound	inhibition
Cc1ccc(C2/C(=C(\O)c3ccc(Cl)cc3)C(=O)C(=O)N2CCN2CCOCC2)cc1 (stereo not given)	0.3%
Cc1ccc2c(c1)oc(=O)n2C(=O)COc1ccccc1	4.9%
COc1ccccc1NC(=O)CSc1nncn2c1cc1occc12	34.6% (active)
Cc1nnc(N2C(=O)C(O)=C(C(=O)c3cccs3)C2c2ccccc2)s1 (stereo not given)	1.7%
CCOC(=O)c1c(NC(=O)c2csc3c2CCCC3)sc2c1CCCC2	-7%
O=C1C(=O)N(CCCN2CCOCC2)C(c2cccc(Br)c2)/C1=C(\O)c1ccccc1 (stereo not given)	5.8%
Cc1ccc(/C(O)=C2\C(=O)C(=O)N(CCN3CCOCC3)C2c2cccs2)cc1 (stereo not given)	-5.9%
O=C1C(=O)N(c2nncs2)C(c2cccs2)/C1=C(/O)c1ccc(F)cc1 (stereo not given)	-5.3%
COc1cccc(Cn2c(=S)[nH]c3c(oc4ccccc43)c2=O)c1	3%
Cc1ccc(N2C(=O)C(=O)/C(=C(\O)c3ccc(Cl)cc3)C2c2cccnc2)cc1Br (stereo not given)	4.5%
CC(C)c1ccc(C2/C(=C(\O)c3ccc(F)cc3)C(=O)C(=O)N2CCN2CCOCC2)cc1 (stereo not given)	5.6%
O=C(O)C1CCCCC1C(=O)Nc1ccc(O)cc1 (stereo not given)	-4.1%
Cc1ccc(N2C(=O)CSC2c2ccc(C(C)(C)C)cc2)cc1C (stereo not given)	-24.8%
CCOC(=O)c1cnn2c(=O)c3c(n(CC)c12)CCN(Cc1ccc(OC)cc1)C3	1.3%
CCOC(=O)c1c(NC(=O)c2cccc(Cl)c2)sc(C)c1C	6.4%
COC(=O)c1c(NC(=O)c2cccc(Cl)c2)sc2c1CCCC2	4.4%
CCc1cccc(C)c1NC(=S)N(Cc1ccco1)C(C)c1cccs1 (stereo not given)	-5.9%
NC(=O)c1c(NC(=O)C2C3C=CC(C3)C2C(=O)O)sc2c1CCCCC2 (stereo not given)	7.3%
O=C1C(=O)N(c2cccnc2)C(c2cccc(F)c2)/C1=C(/O)c1ccccc1 (stereo not given)	-1.7%
Nc1nonc1-c1nc2ccccc2n1CC(=O)Nc1ccccc1Cl	-1.8%
CC(C)c1ccc(CN(Cc2ccco2)C(=O)c2ccc(F)cc2)cc1	-3.3%
COc1ccccc1C1CC(=O)NC2=C1C(=O)CC(c1ccccc1Cl)C2 (stereo not given)	0.3%
Cc1ccc(N2C(=O)CSC2c2ccc(C(C)(C)C)cc2)cc1F (stereo not given)	-16.2%
CCCCCCN1C(=O)C(=O)/C(=C(/O)c2ccccc2)C1c1ccc(Br)cc1 (stereo not given)	0.8%
O=C1O[C@@H]2C[C@H]3C[C@@H]2[C@@H]1[C@H]3C(=O)N1CCc2ccccc21	-14.7%
